Experimental data taken from PubChem BioAssay (EPA / NIEHS).
The source made the active and inactive calls. Rule for the calls: active = hit-call score of the fitted dose curve at least 0.9, where 1 is the maximum; inactive = score below 0.9.

Legend:
[1] = ATG_CRE_CIS: Attagene CIS-FACTORIAL HepG2 Assay for human cAMP Responsive Element (CRE) binding protein 3 (AID 2282926); settings: HepG2 CRE cis-reporter, Attagene multiplexed mRNA; actives raise or lower the signal
In short: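 Assay format: transient reporter transfection of HepG2, 24 h treatment, total RNA isolation with DNase I step. Reporter abundance read by fluorescence after PCR and capillary separation; DMSO-normalised gain or loss fitting.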

[2] = target: CCAAT/enhancer-binding protein beta (Homo sapiens) (UniProt P17676); test: ATG_C_EBP_CIS: Attagene CIS-FACTORIAL HepG2 Assay for human CCAAT/Enhancer Binding Protein (C/EBP) beta (AID 2282927); settings: HepG2 Attagene cis-factorial transcription factor reporter; actives raise or lower the signal
In short: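 HepG2 transiently transfected with multiplexed reporter units under cis-regulatory promoters reporting endogenous C/EBPb activity. After 24 h exposure, reporter mRNA assayed by RT-PCR, fluorescent labelling, HpaI digestion and capillary electrophoresis; bidirectional fitting versus DMSO.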

[3] = ATG_CMV_CIS: Attagene CIS-FACTORIAL HepG2 Assay for human CMV (Internal Marker) (AID 2282928); settings: HepG2 CMV promoter reporter, transcription factor profiling; actives raise or lower the signal;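 note: endpoint acts as a background internal control marker rather than a target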
In short: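 Readout: fluorescent reporter cDNA fragments separated by capillary electrophoresis after RT-PCR and HpaI cut. Cells: HepG2 carrying transfected cis-promoter reporter constructs, dosed 24 h. Endpoint serves as background internal-marker control, fit bidirectionally versus DMSO.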

[4] = target: Aryl hydrocarbon receptor (Homo sapiens) (UniProt P35869); test: ATG_Ahr_CIS: Attagene CIS-FACTORIAL HepG2 Assay for human Aryl Hydrocarbon Receptor (Ahr) (AID 2282930); settings: HepG2 AhR cis-factorial reporter transcription; actives raise or lower the signal
In short: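 HepG2 cells transiently transfected with cis-element-driven multiplexed reporter units; endogenous AhR activity read as reporter mRNA 24 h after dosing, via RT-PCR, 6-FAM labelling, HpaI digestion and capillary electrophoresis. Bidirectional fit relative to DMSO.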

[5] = ATG_AP_1_CIS: Attagene CIS-FACTORIAL HepG2 Assay for human Activator Protein 1 (AP-1) (AID 2282931); settings: HepG2 Attagene cis-factorial AP-1 reporter mRNA; actives raise or lower the signal
In short: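 Multiplexed HepG2 reporter assay, 24 h dosing. mRNA induction detected by RT-PCR plus capillary electrophoresis. Activity fitted in both directions against DMSO.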

[6] = ATG_AP_2_CIS: Attagene CIS-FACTORIAL HepG2 Assay for human Activator Protein 2 (AP-2) (AID 2282932); settings: HepG2 AP-2 cis-reporter, Attagene transcription factor profiling; actives raise or lower the signal
In short: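 Read-out: fluorescent reporter mRNA via RT-PCR and capillary electrophoresis, 24 h post-dose in transiently transfected HepG2. Endogenous factors drive cis-promoter reporters; gain or loss of signal fitted bidirectionally against DMSO.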

[7] = target: Retinoic acid receptor alpha (Homo sapiens) (UniProt P10276); test: ATG_DR5_RAR_CIS: Attagene CIS-FACTORIAL HepG2 Assay for human Retinoic Acid Receptor Alpha (RARE), DR5 submotif (AID 2282934); settings: HepG2 Attagene cis-factorial RARE DR5 reporter, mRNA; actives raise or lower the signal;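 for AC50: reporter responds to endogenous RAR alpha beta and gamma in HepG2 not RARA alone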
In short: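 HepG2 cells transiently transfected with multiplexed reporter units; DR5 cis-element drives reporter through endogenous transcription factors. After 24 h dosing, reporter mRNA quantified by RT-PCR, fluorescent labeling, HpaI digestion and capillary electrophoresis; bidirectional fitting versus DMSO.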

[8] = target: Transcription factor E2F1 (Homo sapiens) (UniProt Q01094); test: ATG_E2F_CIS: Attagene CIS-FACTORIAL HepG2 Assay for human E2F Transcription Factor 1 (AID 2282935); settings: HepG2 Attagene cis-reporter, E2F reporter RNA transcripts; actives raise or lower the signal
In short: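 Transient MRTU transfection of HepG2; 24 h compound exposure; RNA → oligo(dT) RT → PCR → FAM label → HpaI cut → CE fluorescence. Gain/loss of signal fit against DMSO.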

[9] = ATG_E_Box_CIS: Attagene CIS-FACTORIAL HepG2 Assay for human Enhancer Box (E-box) (AID 2282936); settings: HepG2 E-box cis-reporter transcription, actives raise or lower the signal
In short: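 Transiently transfected HepG2, endogenous TF-driven reporters, 24 h dosing. Readout: RT-PCR plus capillary electrophoresis of fluorescent reporter fragments. Gain or loss of signal fitted bidirectionally against DMSO baseline.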

[10] = ATG_M_61_CIS: Attagene CIS-FACTORIAL HepG2 Assay for M61 Transcription Factor (Internal Marker) (AID 2282937); settings: HepG2 Attagene CIS-FACTORIAL M61 internal marker reporter; actives raise or lower the signal
In short: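 Endogenous transcription factor activity in HepG2 is read through transiently transfected cis-element reporter units. After 24 h dosing, RNA undergoes reverse transcription, PCR and primer extension with 6-FAM before capillary electrophoresis; DMSO-referenced bidirectional fit.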

[11] = ATG_EGR_CIS: Attagene CIS-FACTORIAL HepG2 Assay for human Early Growth Response 1 (EGR1) (AID 2282938); settings: HepG2 Attagene CIS-FACTORIAL EGR reporter mRNA; actives raise or lower the signal
In short: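 Activity is taken as induction or loss of reporter mRNA versus DMSO, fitted bidirectionally. Transcripts from cis-regulated reporter units in transiently transfected HepG2 were measured after 24 h by RT-PCR with capillary electrophoresis.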

[12] = ATG_M_19_CIS: Attagene CIS-FACTORIAL HepG2 Assay for M19 Transcription Factor (Internal Marker) (AID 2282939); settings: HepG2 Attagene CIS-FACTORIAL M19 internal marker reporter; actives raise or lower the signal
In short: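 HepG2 cells transiently transfected with cis-regulated multiple reporter transcription units were dosed for 24 h; reporter mRNA was quantified by RT-PCR, 6-FAM primer-extension labelling, HpaI digestion and capillary electrophoresis, with bidirectional fitting against DMSO baseline.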

[13] = ATG_ERE_CIS: Attagene CIS-FACTORIAL HepG2 Assay for Estrogen Response Element (ERE) (AID 2282940); settings: HepG2 ERE cis-reporter, Attagene RNA transcript; actives raise or lower the signal
In short: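 HepG2 cells transiently transfected with cis-promoter-driven multiplexed reporter transcription units report endogenous TF activity. After 24 h compound exposure, reporter mRNA is quantified by RT-PCR with capillary electrophoresis fluorescence; bidirectional fitting versus DMSO baseline.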

[14] = ATG_Ets_CIS: Attagene CIS-FACTORIAL HepG2 Assay for human Erythroblast Transformation Specific (ETS) (AID 2282941); settings: HepG2 ETS cis-reporter transcription, actives raise or lower the signal
In short: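 RT-PCR/capillary electrophoresis fluorescence read-out of reporter mRNA; HepG2 transient multi-reporter transfection; 24 h compound exposure; gain or loss of signal fitted bidirectionally relative to DMSO.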

[15] = target: Hepatocyte nuclear factor 3-beta (Homo sapiens) (UniProt Q9Y261); test: ATG_FoxA2_CIS: Attagene CIS-FACTORIAL HepG2 Assay for human Forkhead box A2 (FOXA2) (AID 2282942); settings: HepG2 cis-reporter transcription factor activity, 24 h; actives raise or lower the signal
In short: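 Reporter transcript induction is measured by fluorescence after capillary electrophoresis of RT-PCR products from HepG2 cells exposed 24 h. Cis-regulated reporter units report endogenous factor activity; curves fitted both directions against DMSO.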

[16] = ATG_FoxO_CIS: Attagene CIS-FACTORIAL HepG2 Assay for human Forkhead box O (FoxO) (AID 2282943); settings: HepG2 Attagene cis-reporter, FoxO element, mRNA; actives raise or lower the signal
In short: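 HepG2 cells transiently transfected with cis-element-driven reporter units report endogenous FoxO activity. After 24 h chemical exposure, reporter mRNA quantified by RT-PCR, fluorescent labeling, HpaI digestion and capillary electrophoresis; bidirectional fit versus DMSO.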

[17] = ATG_GATA_CIS: Attagene CIS-FACTORIAL HepG2 Assay for human GATA Binding Protein (AID 2282944); settings: HepG2 GATA cis-element reporter, Attagene multiplex mRNA; actives raise or lower the signal
In short: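 HepG2 cells transiently transfected with multiplexed cis-element reporter units reflecting endogenous transcription factor activity; reporter mRNA measured after 24 h dosing by RT-PCR, 6-FAM labeling, HpaI digestion and capillary electrophoresis. Bidirectional fitting versus DMSO baseline.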

[18] = ATG_GLI_CIS: Attagene CIS-FACTORIAL HepG2 Assay for human Zinc Finger Protein GLI1 (AID 2282945); settings: HepG2, Attagene cis-factorial reporter mRNA, GLI element; actives raise or lower the signal
In short: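 Transiently transfected HepG2 cells report endogenous transcription factor activity via cis-element-driven reporter units. After 24 h compound exposure, reporter mRNA was measured by RT-PCR with capillary electrophoresis; bidirectional fitting against DMSO baseline.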

[19] = ATG_DR4_LXR_CIS: Attagene CIS-FACTORIAL HepG2 Assay for human Liver X Receptor (LXR), DR4 submotif (AID 2282929); settings: HepG2 Attagene DR4 cis-reporter, mRNA transcription; actives raise or lower the signal
In short: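 Fluorescence intensity of labelled reporter cDNA fragments, separated by capillary electrophoresis, gives the signal. HepG2 cells bearing cis-regulated reporter constructs were treated 24 h; activity fitted bidirectionally relative to DMSO negative control.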

[20] = ATG_BRE_CIS: Attagene CIS-FACTORIAL HepG2 Assay for human Bone Morphogenetic Protein (BMP) Response Element (BRE) (AID 2282933); settings: HepG2 BMP response element reporter, Attagene transcription factor profiling; actives raise or lower the signal
In short: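 HepG2 cells transiently transfected with multiplexed cis-element reporter units were dosed with chemical for 24 h. Reporter mRNA was measured by RT-PCR with fluorescent labelling, HpaI digestion and capillary electrophoresis; bidirectional fitting relative to DMSO.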

Measured: AC50

Sequence of Transcription factor E2F1 (Homo sapiens) (Q01094 whole entry, looked up): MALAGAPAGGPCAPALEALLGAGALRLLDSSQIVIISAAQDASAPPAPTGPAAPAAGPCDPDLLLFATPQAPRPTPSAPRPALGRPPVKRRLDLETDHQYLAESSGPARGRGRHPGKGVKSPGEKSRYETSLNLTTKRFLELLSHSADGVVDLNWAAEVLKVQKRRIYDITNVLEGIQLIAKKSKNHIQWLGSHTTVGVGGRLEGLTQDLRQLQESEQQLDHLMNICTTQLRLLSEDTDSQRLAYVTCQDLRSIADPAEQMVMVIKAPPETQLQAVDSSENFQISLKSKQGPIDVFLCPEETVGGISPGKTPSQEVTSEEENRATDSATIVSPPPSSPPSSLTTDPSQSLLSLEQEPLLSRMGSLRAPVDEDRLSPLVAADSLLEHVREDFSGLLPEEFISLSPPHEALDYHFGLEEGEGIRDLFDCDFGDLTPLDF
Sequence of CCAAT/enhancer-binding protein beta (Homo sapiens) (P17676 whole entry, looked up): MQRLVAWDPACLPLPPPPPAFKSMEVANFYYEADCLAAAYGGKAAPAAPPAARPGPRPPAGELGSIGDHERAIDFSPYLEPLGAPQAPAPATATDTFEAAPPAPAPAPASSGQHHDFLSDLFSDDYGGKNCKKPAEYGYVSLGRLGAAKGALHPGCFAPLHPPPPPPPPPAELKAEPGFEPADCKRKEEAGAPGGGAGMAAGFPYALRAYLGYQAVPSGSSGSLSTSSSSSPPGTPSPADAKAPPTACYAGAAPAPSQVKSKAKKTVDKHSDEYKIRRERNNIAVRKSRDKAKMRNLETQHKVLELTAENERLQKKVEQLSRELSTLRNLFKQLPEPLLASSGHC
Sequence of Aryl hydrocarbon receptor (Homo sapiens) (P35869 whole entry, looked up): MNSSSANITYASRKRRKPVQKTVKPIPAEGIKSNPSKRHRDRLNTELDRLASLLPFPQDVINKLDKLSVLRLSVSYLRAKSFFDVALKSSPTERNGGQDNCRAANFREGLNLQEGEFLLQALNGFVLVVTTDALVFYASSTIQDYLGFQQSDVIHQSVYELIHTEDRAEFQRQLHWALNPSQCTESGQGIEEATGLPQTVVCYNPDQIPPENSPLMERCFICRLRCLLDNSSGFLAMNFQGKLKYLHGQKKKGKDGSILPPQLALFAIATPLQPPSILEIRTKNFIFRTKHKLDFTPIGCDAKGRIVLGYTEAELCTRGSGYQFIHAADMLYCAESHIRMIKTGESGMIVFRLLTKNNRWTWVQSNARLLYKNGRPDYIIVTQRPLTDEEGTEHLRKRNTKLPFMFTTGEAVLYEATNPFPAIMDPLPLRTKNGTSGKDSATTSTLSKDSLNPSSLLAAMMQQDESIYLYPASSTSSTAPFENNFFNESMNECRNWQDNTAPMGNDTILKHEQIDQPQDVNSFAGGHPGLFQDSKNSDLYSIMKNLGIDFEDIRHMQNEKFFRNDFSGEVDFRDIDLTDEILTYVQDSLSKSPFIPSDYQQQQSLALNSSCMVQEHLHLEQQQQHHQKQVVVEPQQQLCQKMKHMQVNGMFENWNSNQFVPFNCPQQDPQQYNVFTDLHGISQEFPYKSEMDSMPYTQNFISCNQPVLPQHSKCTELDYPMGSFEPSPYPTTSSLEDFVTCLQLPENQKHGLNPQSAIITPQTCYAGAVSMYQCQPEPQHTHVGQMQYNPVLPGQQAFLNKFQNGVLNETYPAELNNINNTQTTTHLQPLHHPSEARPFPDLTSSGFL
Sequence of Retinoic acid receptor alpha (Homo sapiens) (P10276 whole entry, looked up): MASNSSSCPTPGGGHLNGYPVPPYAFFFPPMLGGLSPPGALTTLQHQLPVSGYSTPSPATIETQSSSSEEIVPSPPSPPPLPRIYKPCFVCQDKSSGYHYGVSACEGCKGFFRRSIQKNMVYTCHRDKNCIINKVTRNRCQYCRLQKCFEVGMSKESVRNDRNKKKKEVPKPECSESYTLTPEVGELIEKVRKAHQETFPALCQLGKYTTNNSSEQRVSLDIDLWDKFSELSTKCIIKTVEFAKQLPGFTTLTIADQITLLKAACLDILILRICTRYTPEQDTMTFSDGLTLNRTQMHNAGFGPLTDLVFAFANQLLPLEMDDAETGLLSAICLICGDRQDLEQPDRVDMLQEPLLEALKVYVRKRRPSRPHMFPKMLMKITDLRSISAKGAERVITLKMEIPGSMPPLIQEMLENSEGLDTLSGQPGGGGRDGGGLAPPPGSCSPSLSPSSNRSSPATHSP
Sequence of Hepatocyte nuclear factor 3-beta (Homo sapiens) (Q9Y261 whole entry, looked up): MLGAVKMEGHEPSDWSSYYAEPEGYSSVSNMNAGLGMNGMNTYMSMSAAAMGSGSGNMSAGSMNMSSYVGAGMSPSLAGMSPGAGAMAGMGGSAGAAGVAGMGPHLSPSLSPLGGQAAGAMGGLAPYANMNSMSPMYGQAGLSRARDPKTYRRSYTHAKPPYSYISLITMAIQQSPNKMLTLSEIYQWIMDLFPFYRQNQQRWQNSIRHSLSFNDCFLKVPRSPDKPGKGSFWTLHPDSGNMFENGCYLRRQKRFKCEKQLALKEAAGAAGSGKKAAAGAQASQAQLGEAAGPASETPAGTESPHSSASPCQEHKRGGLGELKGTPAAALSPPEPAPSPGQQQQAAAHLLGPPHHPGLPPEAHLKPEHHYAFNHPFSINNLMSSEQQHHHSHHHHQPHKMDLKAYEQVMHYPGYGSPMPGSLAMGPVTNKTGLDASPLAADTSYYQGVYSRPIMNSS

CSc1nc(NC(C)C)nc(NC(C)C)n1
active: [7] 21.9 µM
not listed: [19] | [20]
inactive: all other assays above

CC(C)[C@H](C(=O)O[C@H](C#N)c1cccc(Oc2ccccc2)c1)c1ccc(Cl)cc1
active: [19] 13.9 µM
not listed: [7] | [13] | [15] | [20]
inactive: all other assays above

CCOC(=O)COc1cc(-c2nn(C)c(OC(F)F)c2Cl)c(F)cc1Cl
not listed: [13] | [15] | [19]
inactive: all other assays above
